Screening results from PubChem BioAssay.
In the library only some 21% were active in any assay of this set; here they are far more common.
FBPA Giardia inh: qHTS Assay for Inhibitors of Fructose-1,6-bisphosphate Aldolase from Giardia Lamblia; A8B2U2; actives 0.71% (n = 290,000); Potency, µM (top dose mostly 59.6 µM), most hits filed as inhibitors; AID 2451, 2010; purified Giardia FBPA; also: nearly all actives have a fitted effect of over 55% in size
Target sequence (A8B2U2 whole entry, looked up): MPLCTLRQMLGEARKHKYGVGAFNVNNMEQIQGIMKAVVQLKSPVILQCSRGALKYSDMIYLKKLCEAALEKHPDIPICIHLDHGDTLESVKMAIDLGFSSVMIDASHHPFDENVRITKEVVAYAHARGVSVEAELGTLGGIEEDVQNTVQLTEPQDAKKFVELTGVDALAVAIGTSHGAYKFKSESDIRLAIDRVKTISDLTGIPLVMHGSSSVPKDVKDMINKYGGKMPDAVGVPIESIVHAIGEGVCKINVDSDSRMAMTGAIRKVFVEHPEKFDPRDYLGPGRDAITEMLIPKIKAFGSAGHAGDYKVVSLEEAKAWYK
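Giardia FBPA (40 nM reagent) was preincubated 10 min at RT with compound (up to 57.5 uM final), then substrate plus GAPDH/TPI/NAD/arsenate coupling system with diaphorase/resazurin was added; resorufin fluorescence (525/598 nm) was read after 20 min.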
Pf growth 96h: Primary qHTS for delayed death inhibitors of the malarial parasite plastid, 96 hour incubation. P. falciparum luciferase reporter growth, 96 h. Potency, µM (top dose mostly 28.7 µM), actives largely listed as inhibitors. actives 6.9% (n = 320,000). AID 504834, 2011
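Compounds incubated with erythrocytes infected by luciferase-expressing P. falciparum (2% hematocrit, 0.05% parasitemia final) for 96 hours, 37 C in 5% CO2. Growth inhibition scored as decreased luciferase luminescence.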
Pf growth 48h: Primary qHTS for delayed death inhibitors of the malarial parasite plastid, 48 hour incubation | Potency, µM (highest dose often 28.7 µM), hits mostly inhibitors | P. falciparum luciferase growth in erythrocytes, 48 h | actives 5.9% (n = 310,000)
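Growth was read as firefly luciferase luminescence after a 48 h, 37 C, 5% CO2 exposure of compounds to reporter-bearing P. falciparum cultures (0.1% parasitemia, 2% hematocrit final) in Albumax-supplemented RPMI 1640.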
Shiga toxin inh: A qHTS for Small Molecule Inhibitors of Shiga Toxin; Vero cells, Shiga toxin protein synthesis inhibition reporter; inhibition, % at 38.7 µM; AID 2315, 2010; actives 9.2% (n = 290,000); in the data active = inhibition mostly above about 28%, no sharp cut-off; inactive = mostly below about 43%
Cycloheximide cs: Cycloheximide Counterscreen for Small Molecule Inhibitors of Shiga Toxin; cell reporter, cycloheximide protein synthesis inhibition counterscreen; max response, %; actives 12% (n = 300,000); AID 2314, 2010; in the data active = max response mostly above about 13%, no sharp cut-off; inactive = mostly below about 14%; also: read at 38.3 µM for the half of the compounds with a filed dose
NS1 function inh: qHTS Assay for Inhibitors of Influenza NS1 Protein Function; Potency, µM (doses to about 46.1 µM); actives 0.4% (n = 270,000); AID 2326, 2010; calls by dose curve; also: actives are rising curves; nearly all actives have a fitted effect of over 50% in size
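S. cerevisiae expressing influenza A NS1, grown in glucose, washed, then diluted 1:100 into pH 6.0 -URA galactose medium with 23 nl compound. Growth recovery read as OD600; NS1-free strain serves as control.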
Numbers stand for hits; 0 = inactive; ? = inconclusive; - = no result shown; ! = repeats disagree; [ ] = remark or other dose. Unless noted, calls follow the shape of the dose curve; as a rule, active = well fitted curve in the direction sought with a large enough effect; inconclusive = small, poorly fitted or top-dose-only effect, or another doubt; inactive = no such curve, though single readings can be large; an effect the other way counts as inactive or inconclusive.

SMILES	FBPA Giardia inh	Pf growth 96h	Pf growth 48h	Shiga toxin inh	Cycloheximide cs	NS1 function inh
CCOC(=O)CNC(=O)c1ccc2[nH]c3ccccc3c2c1	0	?	0	0	0	0
Cn1c(CNC(=O)c2ccccc2)nnc1SCC(=O)Nc1nccs1	0	0	0	0	0	0
COc1ccc(-n2c(C)nc3sc4c(c3c2=O)CCCC4)cc1	0	0	0	0	0	-
COc1cccc(Nc2ncc3nc(CCc4ccccc4)c(=O)n(C4CC4)c3n2)c1	0	-	-	-	-	-
CCN(CCO)C[C@H]1CCC[C@H]2CCCC[C@@H]21	-	-	-	-	-	0
N#Cc1cccc(NC(=O)N2CCC3(CC2)CCN(C(=O)c2ccco2)CC3)c1	0	-	-	-	-	-
COc1ccccc1CNc1cc(C)ccn1	0	0	0	-	0	0
Cc1cc(C(=O)NC2CCCN(Cc3ccc(Cl)cc3)C2)n(C)n1 (configuration not stated)	-	0	0	0	0	0
Cc1ccc(C(=O)Cn2nnc3ccccc32)cc1C	0	0	0	140	69	0
COc1ccccc1NC(=S)NC(NC(=O)CC(C)C)C(Cl)(Cl)Cl (configuration not stated)	0	?	14.7µM	0	0	0
CCOc1ccc(NC(=S)NC(C)CCc2ccccc2)cc1 (configuration not stated)	0	?	?	0	0	0
Cc1ccc2cc(C(c3nnnn3C3CCCC3)N3CCN(c4ccccc4)CC3)c(=O)[nH]c2c1 (configuration not stated)	0	?	?	0	0	0
COc1ccc(C(=O)NCCCOc2cccc(NC(C)=O)c2)cc1	0	?	0	0	0	0
COc1cc(OC)c(C2CC(=O)N3CN(c4ccccc4)CSC3=C2C#N)cc1OC (configuration not stated)	?	?	0	0	0	0
COc1cc(C#N)ccc1OCC(=O)Nc1cccc(S(=O)(=O)N2CCCC2)c1	0	8.28µM	9.28µM	0	0	-
Cc1cc(C)c(S(=O)(=O)N2CCCc3ccccc32)c(C)c1	0	?	13.1µM	0	0	0
CCOc1cc(C(=O)NCc2ccco2)cc(OCC)c1OCC	0	?	0	0	0	0
COc1ccccc1N1CCN(/N=C/c2ccc(OC)c(OC)c2OC)CC1	0	0	0	0	0	0
O=C(CSc1nccc(=O)[nH]1)NC1CCCC1	-	0	0	0	0	0
Cc1cc2sc(NC(=O)c3ccco3)nc2cc1Cl	0	0	0	79	71	0
C=CCNc1nc(-c2sc(NC(C)=O)nc2C)cs1	0	0	?	132	41	0
Cc1ccc(NC(=O)C(=O)NN=C2CCCC2)cc1C	0	0	0	0	10	0
COc1ccccc1N1C(=O)C(Cl)=C(Nc2ccccc2O)C1=O	0	0	0	102.5	31.5	-
O=C1C2C3CCC(C3)C2C(=O)N1c1ccc(OS(=O)(=O)c2ccccc2)cc1 (configuration not stated)	0	0	0	78	33	0
COc1ccc(-c2ccc(-c3cc(=O)oc4cc(OC)c(OC)c(OC)c34)cc2)cc1F	0	-	-	79	30	-
SMILES	FBPA Giardia inh	Pf growth 96h	Pf growth 48h	Shiga toxin inh	Cycloheximide cs	NS1 function inh
O=C(NCc1ccc(Cl)cc1)c1ccncc1	0	?	0	-	0	0
O=C(c1cccnc1)N1CCN(C/C=C/c2ccccc2)CC1	0	0	0	0	0	-
Cc1ccc(/C=C/S(=O)(=O)NCC(=O)OCC(=O)NCc2ccccc2)cc1	0	0	0	0	0	0
CN1CCN(c2ccc(Cl)cc2NC(=O)c2nn(-c3ccccc3)c(=O)c3ccccc23)CC1	0	15µM	0	0	0	0
CCOC(=O)N1CCN(C(=O)CN2C(=O)CC(C)(C)S(=O)(=O)c3ccccc32)CC1	0	3.3µM	-	0	0	0
COC(CNC(=O)c1c[nH]c2ccc(S(=O)(=O)N(C)c3ccc(F)cc3)cc2c1=O)OC	0	?	?	0	0	0
Nc1ccccc1Oc1ccccc1	0	-	-	0	0	-
COc1ccc(NC(=O)C(=S)N2CCCC2)cc1	0	?	0	0	30.3	0
N#C/C(=C\c1ccc(OCc2ccc(Br)cc2)cc1)C(=O)Nc1cccc(C(=O)O)c1	0	0	0	94.9	22.7	0
CC1CC(C)CN(S(=O)(=O)N2CCCC(C(=O)NCCc3ccccc3)C2)C1 (configuration not stated)	-	0	0	0	0	0
O=C(CSc1nc2ccccc2c(=O)n1CC1CCCO1)NCC1CCCO1 (configuration not stated)	0	5.2µM	0	0	0	0
CC(=O)N1CCN(c2ccc(NC(=O)c3cccc(Cl)c3)cc2)CC1	0	0	0	73	31	0
CN(CC(=O)Nc1cc(S(=O)(=O)N2CCCCCC2)ccc1Cl)Cc1ccc2c(c1)OCO2	-	?	12µM	-	-	-
Cc1cc(=O)n2nc(N3CCCC(C(=O)NCc4ccccc4Cl)C3)sc2n1 (configuration not stated)	-	?	?	0	0	0
CCc1cc(CNC(=O)CC2C(=O)NCCN2Cc2ccc(-c3ccccc3)cc2)on1 (configuration not stated)	0	2.08µM	0	0	0	0
Cc1ccc2c(c1)c1c(n2CC(O)Cn2c(C)nc3ccccc32)/C(=N\O)CCC1 (configuration not stated)	0	?	12µM	0	0	0
O=C(O)c1ccc(/C=N/NC(=O)c2ccc(CN3c4cccc5cccc(c45)S3(=O)=O)cc2)cc1	0	?	0	0	0	0
COc1ccc(C(=O)NCCC2=CCCCC2)cc1OC	0	0	-	75	46	0
Cc1nnc(SCC(=O)Nc2nsc(-c3ccc(C(C)(C)C)cc3)n2)s1	0	?	-	0	23.2	0
COc1ccccc1C1Nc2cccc3cccc(c23)N1	?	0	?	0	0	0
NS(=O)(=O)c1ccc(CCNC(=O)CSc2nc3ccsc3c(=O)n2C2CC2)cc1	0	0	0	0	0	0
O=C(CCNS(=O)(=O)c1ccc(OC(F)(F)F)cc1)NCCc1c[nH]c2ccccc12	-	10µM	?	-	-	-
COc1ccc(C2=NN(C(=O)CCC(=O)O)C(c3ccc(OC)cc3)C2)cc1 (configuration not stated)	0	?	0	0	0	0
COc1ccc(NC(=O)CSc2nc3scc(C)c3c(=O)[nH]2)cc1	0	?	0	0	0	0
O=C(NNC(=O)c1ccc(NC(=O)c2ccccc2)cc1)c1ccc(F)cc1	0	0	0	0	0	0
COc1ccc(S(=O)(=O)NC2CC(=O)N(c3cccc(F)c3)C2)cc1OC (configuration not stated)	-	0	0	-	-	-
CCN(CC)S(=O)(=O)c1ccc(C(=O)OCC(=O)NCCN2C(=O)CSC2=O)cc1	0	0	0	0	0	0
Cc1cccc(-c2noc(Cc3ccccc3)n2)c1	0	0	0	100	56	0
COc1cc(/C=N/NC(=O)c2ccc3c(c2)OCCO3)cc(Br)c1O	0	0	0	41.2	32.4	0
O=c1[nH]c(=O)n(Cc2ccccc2)c2nc(-c3ccc(Oc4ccc(F)cc4)c([N+](=O)[O-])c3)n(CCO)c12	0	?	13.1µM	0	0	0
